Measured values from PubChem BioAssay AID1878 (Sanford-Burnham Center for Chemical Genomics, 2009).
The whole screen tested about 1,000 compounds, of which about 200 (20%) were called active. A selection follows. Entries with a potency or affinity are not part of this list. Unmarked numbers belong to inactive results. Rule as the data show it: active = inhibition above about 55%; inactive = the rest.

What follows are molecules tested against Dual specificity protein phosphatase 3 (Homo sapiens) (UniProt P51452) (assay: VHR1 phosphatase inhibitors, biochemical (AID 1878)). Conditions: recombinant VHR phosphatase, fluorogenic substrate; at 13.3 µM; hits give high values.
Sequence of Dual specificity protein phosphatase 3 (Homo sapiens) (P51452 whole entry, looked up): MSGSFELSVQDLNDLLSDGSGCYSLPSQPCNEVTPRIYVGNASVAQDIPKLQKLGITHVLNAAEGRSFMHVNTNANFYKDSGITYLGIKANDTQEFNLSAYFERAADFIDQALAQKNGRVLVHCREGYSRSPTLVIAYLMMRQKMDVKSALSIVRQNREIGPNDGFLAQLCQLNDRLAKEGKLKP
For `CC1CCN(Cc2nnnn2CCCC(=O)N(C)C(C)c2ccccn2)CC1` (stereo not given), the inhibition was 7.9%.
In the case of `Cc1cccc(NC(=O)CN2C(=O)S/C(=C\c3cccn3-c3cccc(C(=O)O)c3)C2=O)c1`, the inhibition is reported as 75.6% (active).
With `O=C(Cn1c(=O)c2cccn2c2ccccc21)NCCCN1CCCCC1` the inhibition was 2%.
`Cn1c(CNC(=O)CCNC(=O)c2cccc(Br)c2)cc(=O)n(C)c1=O` gave an inhibition of -19.2%.
`COc1ccc2nc(C)cc(SCC(=O)N/N=C/c3c(OC)ccc4ccccc34)c2c1` was tested, and the inhibition was 92% (active).
With `COc1ccc(NC2CCCN(C(=O)c3ccc(CSC)o3)C2)cc1OC` (stereo not given) the inhibition was 20.5%.
`Cc1ccc2c(c1)c(CC(=O)Nc1ccc(C)c(F)c1)c(C(=O)O)n2C` gave an inhibition of -6.8%.
`COc1ccc(NC(=O)CN(CC(=O)Nc2ccc(OC)cc2)C(C)(C)CO)cc1` was tested, and the inhibition was 10.8%.
`CCc1cc2c(C)ccc(C)c2nc1SCC(=O)Nc1c[nH]c(=O)[nH]c1=O` was tested, and the inhibition was 27.1%.
Molecule `O=C(NCCN1CCOCC1)C(=O)NCC1OCCCN1S(=O)(=O)c1ccc(F)cc1` (stereo not given) has an inhibition of -15.9%.
`CCOCCCNC(=O)C1CC(=O)N(CCc2ccccc2)C1` (stereo not given) was tested, and the inhibition was 15%.
For `CN(C)c1ccc(NS(=O)(=O)c2cc3c4c(c2)CC(=O)N4CCC3)cc1`, the inhibition was -8%.
`O=c1c2cnn(-c3ccc(F)cc3)c2ncn1Cc1cccnc1` was tested, and the inhibition was -6.2%.
Molecule `O=C(NCCc1cnc[nH]1)Nc1cccc(C(F)(F)F)c1` has an inhibition of -4.7%.
In the case of `Cc1cccc(-n2c(N)c(C(=O)N3CCN(C)CC3)sc2=S)c1`, the inhibition is reported as 36.6%.
Work on `COc1ccc(Cl)cc1NC(=O)C/C(C)=N/NC(=O)c1ccc(O)cc1` yielded an inhibition of -3.4%.
`Cc1ccccc1NC(=O)c1cccc(NC(=O)c2ccco2)c1` showed an inhibition of -9.7%.
With `O=C(Nc1ccc(Br)cc1F)c1ccc2nsnc2c1` the inhibition was 0.8%.
`COc1ccc(NC2CCCN(C(=O)c3oc(C)cc3C)C2)cc1OC` (stereo not given) showed an inhibition of 1.1%.
For `COc1ccc(-c2nnc(Nc3nc4c(OC)cccc4s3)o2)cc1`, the inhibition was 95.5% (active).
`COc1cc(C(C)=O)ccc1OCC(O)CN1CCN(c2ccc(F)cc2)CC1` (stereo not given) was tested, and the inhibition was -0.4%.
In the case of `COc1ccc(CCC(=O)NCCc2cnc[nH]2)cc1`, the inhibition is reported as -0.5%.
`COc1cccc(NC(=O)CCc2nc(-c3cccs3)no2)c1` was tested, and the inhibition was 11.2%.
In the case of `Cc1ccc(/C=C2/Sc3ccc(C(=O)NCc4ccccn4)cc3NC2=O)cc1`, the inhibition is reported as 93.9% (active).
For `CN(C)CCCNC(=S)N(CCCN(C)C)Cc1cc2cc3c(cc2[nH]c1=O)OCO3`, the inhibition was -11.5%.
`COc1ccc(CN(C)C(=O)c2cccc(NS(=O)(=O)c3ccccc3)c2)cc1F` gave an inhibition of 6%.
For `O=C1CSC(c2cccc([N+](=O)[O-])c2)N1Cc1ccccc1` (stereo not given), the inhibition was 3.2%.
`CCc1cc(=O)oc2c(C)c(OCC(=O)NCCCN3CCOCC3)ccc12` showed an inhibition of 3.5%.
With `CC(C)Oc1ccc(C(=O)Nc2ccc(S(=O)(=O)N3CCN(C)CC3)cc2)cc1` the inhibition was -10.6%.
For `CCCN1CCN(CCCNC(=O)c2ccc(CS(=O)c3ccccc3C)o2)CC1` (stereo not given), the inhibition was 1.2%.
Molecule `CC(C)C[C@H](NC(=O)C1CC(=O)N(c2ccc3c(c2)OCO3)C1)C(=O)NC1CCCC1` (stereo not given in full) has an inhibition of -5%.
For `N#Cc1nc(-c2ccc(OCc3ccc(Cl)cc3)cc2)oc1N1CCC(C(N)=O)CC1`, the inhibition was 93.5% (active).
With `CCCOc1ccc(Cn2c(=O)oc3ccc(C)cc32)cc1` the inhibition was 7.7%.
For `Cc1ccc(-n2nc3c(=O)n(CCCC(=O)NCc4ccco4)nc(C)c3c2C)cc1`, the inhibition was -4.7%.
With `O=C(Nc1ccc2oc(-c3cccnc3)nc2c1)c1ccc2c(c1)OCCO2` the inhibition was 62.5% (active).
Work on `C/C(=N\NC(=O)c1nnn(-c2nonc2N)c1C)c1ccc(OCc2ccccc2)cc1` yielded an inhibition of 8.6%.
`O=C(NCCc1ccccc1)C1CC(=O)N(CCc2ccccc2)C1` (stereo not given) showed an inhibition of -8.3%.
With `C=CCNC(=O)c1ccc(CN2CCC(Cc3ccccc3)CC2)cc1` the inhibition was -11.1%.
With `C/C(=N\NC(=O)C1CCCC1)c1ccc(Cl)cc1` the inhibition was 3.5%.
`C=CCC(=O)NC1CC(C)(C)Cc2c1cnn2-c1ccc(C)cc1` (stereo not given) gave an inhibition of -12.1%.
With `Cc1ccc(Cn2c(N3CCNCC3)nc3c2c(=O)[nH]c(=O)n3C)cc1` the inhibition was 3.7%.
In the case of `COc1cc(/C=N/Nc2ccc([N+](=O)[O-])cn2)cc(OC)c1O`, the inhibition is reported as -5.7%.
Work on `CN(CCO)c1nc(N)c2c(N)nc3c(c2c1C#N)CC(=O)N3C1CCCC1` yielded an inhibition of 2.2%.
Work on `O=S(=O)(Nc1ccc2ccccc2n1)c1ccccc1Cl` yielded an inhibition of 3.5%.
`CCC(=O)N1CCc2cc(S(=O)(=O)CCC(=O)NCc3ccc(OC)cc3)ccc21` was tested, and the inhibition was 20%.
With `Cc1nc(C)c(C(=O)Nc2cccc(C)c2C)s1` the inhibition was 32.5%.
With `Cc1cc2nc3s/c(=C/c4ccc(-c5ccccc5C(=O)O)o4)c(=O)n3c2cc1C` the inhibition was 74.7% (active).
In the case of `C/C(=N\NC(=O)c1ccc(OC2OCCOC2Oc2ccc(C(=O)N/N=C(\C)c3ccncc3)cc2)cc1)c1ccncc1` (stereo not given), the inhibition is reported as 92.7% (active).
`Cc1cc(C)c(S(=O)(=O)Cc2ccccc2)c(Cl)n1` gave an inhibition of 7.3%.
Molecule `CC(=O)N/C(=N\c1nc(C)cc(C)n1)Nc1ccc(Cl)cc1Cl` has an inhibition of -6.7%.
Work on `Cc1ccc(NC(=O)Cn2c(O)c(N=NC(N)=S)c3ccccc32)cc1` yielded an inhibition of 9.9%.
Work on `c1ccc(-c2cc(-c3ccccc3)[n+](-c3ccccc3)c(-c3ccccc3)c2)cc1` yielded an inhibition of -14.8%.
In the case of `CCCN1CCC(=O)N([C@H](CSc2ccccc2)CC(C)C)CC1`, the inhibition is reported as -3.5%.
With `CN(C(=O)COC(=O)c1cc(-c2ccco2)nc2ccccc12)C1CCS(=O)(=O)C1` (stereo not given) the inhibition was 98.4% (active).
Molecule `COc1ccc(C(=O)C2CCCN(C(=O)c3cccc(N(C)C)c3)C2)cc1OC` (stereo not given) has an inhibition of 16.4%.
`Cc1ccc(CC(=O)NC2CCN(C)CC2)cc1` was tested, and the inhibition was 21.9%.
`N#Cc1c(N2CCCC(O)C2)nc(N)c2c(N)nc3c(c12)CC(=O)N3C12CC3CC(CC(C3)C1)C2` (stereo not given) was tested, and the inhibition was -7.9%.
With `Cc1cc(-c2ccc(C)c(S(=O)(=O)NCCCN(Cc3ccccc3)C(C)C)c2)on1` the inhibition was 3.1%.
`CCn1c2ccccc2c2n[nH]c(=S)nc21` was tested, and the inhibition was -2.6%.
`CCOc1ccc(NC(=O)CCC(=O)NNC(=O)c2ccccc2Cl)cc1` was tested, and the inhibition was 2%.
`Cc1cccc(NC(=O)c2cc3c(=O)n4ccccc4nc3s2)c1` was tested, and the inhibition was 93.3% (active).
Molecule `CCOC(=O)c1sc2ncnc(Nc3cccc(C(=O)O)c3)c2c1C` has an inhibition of -6.2%.
For `Cn1c(C(=O)N[C@@H](Cc2ccccc2)C(=O)O)cc2cc(Cl)ccc21`, the inhibition was 3.5%.
Work on `CC(C)N(C)Cc1nnnn1CC(=O)N(C)Cc1ccc(F)cc1` yielded an inhibition of 0.7%.
With `Cc1nn(CC(=O)NCCCN2CCCCC2)c(=O)c2cc(-c3ccccc3)nn12` the inhibition was 22.8%.
`COc1ccccc1CNC(=O)C1Cc2cc(S(=O)(=O)N3CCCCC3)ccc2N1C(C)=O` (stereo not given) was tested, and the inhibition was 28.1%.
For `Cc1ccccc1C(=O)NC[C@@H]1CCCN2CCCC[C@H]12`, the inhibition was -3.5%.
Molecule `c1ccc(CCNC2CCCCCC2)cc1` has an inhibition of 14.2%.
For `CC1=C(C(=O)OC(C)C)C(c2ccc(Cl)cc2)n2c(s/c(=C\c3ccc(OCC(=O)O)cc3)c2=O)=N1` (stereo not given), the inhibition was 97.4% (active).
Work on `CCCCN(CCCC)CCNC(=O)CN1C(=O)COc2ccc(S(=O)(=O)N3CCOCC3)cc21` yielded an inhibition of -18%.
Work on `Oc1ccc(-c2nc3ccccc3nc2-c2ccccc2)cc1` yielded an inhibition of -3.2%.
Molecule `CC1CCCCN1CCCNC(=O)CCCN1C(=O)c2cccnc2Sc2ccccc21` (stereo not given) has an inhibition of -12.7%.
For `FC(F)(F)c1cccc(NC(=S)N2CCCC2)c1`, the inhibition was 12%.
`CCCN1CCN(CCNC(=O)Nc2cc(C)ccc2C)CC1` was tested, and the inhibition was -9.3%.
Molecule `O=C(Cn1ccnc1)c1ccc(Cl)cc1` has an inhibition of 14.8%.
With `COc1ccc(OC)c(-c2csc(NC(=O)Cc3ccc(F)cc3)n2)c1` the inhibition was 0.5%.
With `COC(=O)C1CCN(Cc2c(C(=O)N3C[C@@H](C)O[C@@H](C)C3)nc3ccc(Cl)cn23)CC1` the inhibition was 19%.
`NC(=S)N=Nc1ccc(NN=C(N)N)cc1` showed an inhibition of 40.2%.
`CCC(=O)N1CCN=C1SCc1cccc(F)c1` gave an inhibition of 0.5%.
`CCOc1ccccc1CN1CCC(n2nccc2NC(=O)C2CCCC2)CC1` showed an inhibition of -19.2%.
For `Cc1[nH][nH]c(=O)c1C(c1cc(Br)ccc1O)c1c(C)[nH][nH]c1=O`, the inhibition was 3.3%.
Molecule `COCCN(C(=O)CCC(=O)Nc1nccs1)C(C(=O)NCCC(C)C)c1ccc(OC)cc1` (stereo not given) has an inhibition of -22%.
`CCC(CO)(CO)N(CC(=O)Nc1ccc(OC)cc1)CC(=O)Nc1ccc(OC)cc1` gave an inhibition of 5.4%.
`O=C(Nc1cc([N+](=O)[O-])ccc1O)c1cccc(C(=O)Nc2cc([N+](=O)[O-])ccc2O)c1` was tested, and the inhibition was 98.4% (active).
`COc1cc2ccccc2cc1C(=O)NC(=S)Nc1cccc(C(=O)O)c1` was tested, and the inhibition was 55% (active).
Work on `Cc1ccc(S(=O)(=O)NC(CC(=O)NC2CCCC2)c2ccco2)cc1` (stereo not given) yielded an inhibition of 23.6%.
`CCC(=O)N1c2ccc(S(=O)(=O)NCCc3ccc(C)cc3)cc2CC1C` (stereo not given) gave an inhibition of 7.9%.
`O=C(NCc1ccc(Cl)cc1)Nc1ccc(F)cc1` gave an inhibition of 0.7%.
In the case of `CCOC(=O)CN(C)Cc1cn[nH]c1-c1ccc2cc(OC)ccc2c1`, the inhibition is reported as 4%.
`O=C(Cc1ccccc1)Nc1ccc(C(=O)Nc2ccc(O)cc2)cc1` showed an inhibition of 1.2%.
`Nc1nc(-c2cc(O)ccc2[N+](=O)[O-])cc(-c2ccccc2)c1[N+](=O)[O-]` was tested, and the inhibition was 80.5% (active).
With `O=C(CSc1nc2ccccc2n1CCc1ccccc1)c1ccc(O)c(O)c1` the inhibition was 98.7% (active).
For `Clc1ccc2ccc3cccnc3c2n1`, the inhibition was -16.7%.
With `N#Cc1ccc(OS(=O)(=O)c2ccc(-c3ccon3)s2)cc1` the inhibition was 1.6%.
`CN(C)CCN(CC1CCCN(Cc2ccccc2F)C1)C(=O)Cc1ccccc1F` (stereo not given) showed an inhibition of -15.2%.
